Compound activity deposited in PubChem BioAssay by Broad Institute.
STK33 inh = blocks human STK33 kinase activity. Q9BYT3. 27,000 compounds, 0.44% hits. ADP-Glo luminescence, MBP substrate. inhibition, % at 12.5 µM; in the data active means inhibition above about 20%
ID4 binder = ID4 (human) binding; small molecule microarray, Flag-ID4 binding, fluorescence F/B; calls only; 31,000 compounds, 1.2% hits; call rule not given here;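 further: a binder raises fluorescence above local background on the spot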
Target sequence (P47928 whole entry, looked up): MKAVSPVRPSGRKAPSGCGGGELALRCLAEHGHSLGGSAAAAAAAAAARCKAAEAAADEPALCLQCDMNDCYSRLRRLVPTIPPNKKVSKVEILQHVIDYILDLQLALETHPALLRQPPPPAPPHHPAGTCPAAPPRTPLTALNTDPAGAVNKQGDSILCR
Of the large screens only hits and unclear results are named; the others gave an inactive call. Sampled rows, rich in hits. Any-hit rate of the full collection: about 1.1%.

COC(=O)C[C@@H]1CC[C@@H](NC(=O)c2ccccc2)[C@H](CO)O1	none (no result: STK33 inh)
CNC[C@@H]1Oc2ccc(NS(C)(=O)=O)cc2C(=O)N([C@@H](C)CO)C[C@H]1C	ID4 binder active (no result: STK33 inh)
COc1ccc(C#Cc2ccc3c(c2)[C@]2(C(=O)N3)[C@H](c3ccc(OCCO)cc3)N3[C@H](c4ccccc4)[C@H](c4ccccc4)OC(=O)[C@H]3[C@@H]2C(=O)Nc2nc3ccccc3s2)cc1	none (no result: STK33 inh)
COc1ccc(S(=O)(=O)N(C)C[C@@H]2Oc3ccc(NC(=O)Nc4ccc5c(c4)OCO5)cc3C(=O)N([C@@H](C)CO)C[C@@H]2C)cc1	none
CNC[C@H]1Oc2ccc(NS(C)(=O)=O)cc2C(=O)N([C@@H](C)CO)C[C@@H]1C	none (no result: ID4 binder)
CNC[C@H]1Oc2ccc(NC(=O)Cc3cn(C)c4ccccc34)cc2CC(=O)N([C@@H](C)CO)C[C@@H]1C	none
COC(=O)CSc1nc2ccccc2[nH]1	none (no result: ID4 binder)
O=P(CCNCc1cccnc1)(c1ccccc1)c1ccccc1	ID4 binder active (no result: STK33 inh)
O=C(Nc1ccccc1)N[C@H](Cc1ccccc1)Cn1cc(CN2C(=O)COC[C@H]2c2ccccc2)nn1	ID4 binder active (no result: STK33 inh)
COc1cc(C(=O)Nc2cccc(-c3nc4ncccc4o3)c2)cc(OC)c1OC	STK33 inh 30
COc1ccc(/C=C/C(=O)CC(=O)/C=C/c2cccc(O)c2OC)cc1O	STK33 inh 123 (no result: ID4 binder)
C[C@H]1CN([C@@H](C)CO)C(=O)c2cc(NC(=O)Cc3ccccc3)ccc2O[C@@H]1CN(C)C	none (no result: STK33 inh)
COc1ccc2nc(NC3=NC(c4ccccc4)CC(=O)N3)nc(C)c2c1 (configuration not stated)	ID4 binder active
CS(=O)(=O)N(CC(=O)Nc1ccccc1F)c1ccc(F)cc1	none
O=C(NC1CCN(Cc2ccccc2)CC1)c1ccc(NS(=O)(=O)c2cccs2)cc1	ID4 binder active (no result: STK33 inh)
C[C@@H]1CCCCO[C@H](CN(C)S(=O)(=O)c2cn(C)cn2)[C@H](C)CN([C@H](C)CO)C(=O)c2cc(NS(C)(=O)=O)ccc2O1	ID4 binder active (no result: STK33 inh)
O=C(CCCC(=O)Nc1ccccc1)Nc1ccccc1	none
C[C@@H]1CN([C@H](C)CO)C(=O)c2cc(/C=C/c3ccccc3)cnc2O[C@@H]1CN(C)C(=O)CN(C)C	none (no result: STK33 inh)
C[C@@H]1CN([C@@H](C)CO)S(=O)(=O)c2ccc(C3=CCCC3)cc2O[C@@H]1CN(C)C(=O)Nc1ccc2c(c1)OCO2	none (no result: STK33 inh)
O=C1c2ccccc2C(=O)N1C[C@@H]1CCCN(Cc2cccc(OCCO)c2)C1	none
CCN1CCN(c2oc(COc3ccccc3C)nc2C#N)CC1	none (no result: STK33 inh)
CCCc1c(C(=O)O)c(O)cc2c1C(=O)c1c(O)cccc1C2=O	none
O=c1c2ccccc2oc2ccc(O)cc12	none
COc1ccc(NC(=O)Nc2ccc3c(c2)CC(=O)N([C@@H](C)CO)C[C@H](C)[C@H](CN(C)Cc2ccc4c(c2)OCO4)O3)cc1	none (no result: ID4 binder)
CC(=O)c1cccc(NC(=O)CSc2nc(-c3ccccc3)c(-c3ccccc3)o2)c1	none
O=C(N[C@@H](Cc1ccccc1)Cn1cc(CN2C(=O)COC[C@H]2c2ccccc2)nn1)c1ccccc1	none (no result: STK33 inh)
C=CCN1CCN(c2nc3ccccc3nc2C#N)CC1	ID4 binder active
COC(=O)C(C)Sc1nnc2c3ccccc3n(Cc3ccccc3)c2n1 (configuration not stated)	ID4 binder active
CCOC(=O)c1ccc(NC(=O)CSc2nc3ccccc3c(=O)[nH]2)cc1	none
COc1c(OC)c2occc2c2oc(=O)ccc12	none
COc1ccc(-c2cnc3c(c2)C(=O)N([C@H](C)CO)C[C@@H](C)[C@H](CN(C)Cc2ccccn2)O3)cc1	ID4 binder active (no result: STK33 inh)
C[C@H](CO)N1C[C@H](C)[C@@H](CN(C)Cc2ccccc2C(=O)O)Oc2ncc(C3=CCCCC3)cc2C1=O	ID4 binder active (no result: STK33 inh)
C[C@H](CO)N1C[C@H](C)[C@H](CN(C)Cc2ccc(C(=O)O)cc2)Oc2ccc(NC(=O)c3ccncc3)cc2CC1=O	none (no result: ID4 binder)
C[C@H]1CN([C@@H](C)CO)C(=O)Cc2cc(N(C)C)ccc2O[C@H]1CN(C)Cc1ccc(-c2ccccc2)cc1	none (no result: ID4 binder)
COc1ccc(NC(=O)N(C)C[C@H]2OCc3ccccc3-c3c(n(C)c4ccccc34)C(=O)N([C@H](C)CO)C[C@H]2C)c(OC)c1	none (no result: STK33 inh)
COCC(C)NCc1ccc(OC)c(OC)c1OC (configuration not stated)	none
COc1ccccc1OCC(=O)Nc1ccc(-c2nc3ccc(C)cc3[nH]2)cc1	none
